# Results taken from article PMC9911399, “Two distinct binding modes provide the RNA-binding protein RbFox with extraordinary sequence specificity”.
# Changes are numbered by the printed parent chain; changes in the protein carry UniProt numbers. The full ranking holds about 16,000 sequences; the median of “ka relative to ugcaugu” is about 0.096, and the highest 2% start at about 0.35. This is one part of a sample in which the highest values are shown more often than they occur.
# T1: RBFOX1 RRM RbFoxmut (Fox-RRM*) (Homo sapiens, UniProt Q9NWB1 109-208, R118D;E147R;N151S;E152T)
# T1 sequence: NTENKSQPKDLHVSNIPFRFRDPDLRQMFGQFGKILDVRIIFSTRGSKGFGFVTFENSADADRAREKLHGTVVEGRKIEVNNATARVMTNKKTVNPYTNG
# B1: UAUACUA (DNA:RNA)
# RNA: GGGAGACCGGAAUUCAGAUUGUCCUAUACUAUUAAAUCCCGUCGUAGCCACCA
# DNA 1: CAATCTGAATTCCGGTCTCCC
# DNA 2: TGGTGGCTACGACGGGATT
# B2: CUUGGCU (DNA:RNA)
# RNA: B1 RNA with U25C, A26U, A28G, C29G, U30C, A31U
# DNA 1: CAATCTGAATTCCGGTCTCCC
# DNA 2: TGGTGGCTACGACGGGATT
# B3: AAGCCAC (DNA:RNA)
# RNA: B1 RNA with U25A, U27G, A28C, U30A, A31C
# DNA 1: CAATCTGAATTCCGGTCTCCC
# DNA 2: TGGTGGCTACGACGGGATT
# B4: CUGCCGC (DNA:RNA)
# RNA: B1 RNA with U25C, A26U, U27G, A28C, U30G, A31C
# DNA 1: CAATCTGAATTCCGGTCTCCC
# DNA 2: TGGTGGCTACGACGGGATT
# B5: UACUCGG (DNA:RNA)
# RNA: B1 RNA with U27C, A28U, U30G, A31G
# DNA 1: CAATCTGAATTCCGGTCTCCC
# DNA 2: TGGTGGCTACGACGGGATT
# B6: CAGGGUU (DNA:RNA)
# RNA: B1 RNA with U25C, U27G, A28G, C29G, A31U
# DNA 1: CAATCTGAATTCCGGTCTCCC
# DNA 2: TGGTGGCTACGACGGGATT
# B7: CCUACAU (DNA:RNA)
# RNA: B1 RNA with U25C, A26C, U30A, A31U
# DNA 1: CAATCTGAATTCCGGTCTCCC
# DNA 2: TGGTGGCTACGACGGGATT
# B8: UGUCUCG (DNA:RNA)
# RNA: B1 RNA with A26G, A28C, C29U, U30C, A31G
# DNA 1: CAATCTGAATTCCGGTCTCCC
# DNA 2: TGGTGGCTACGACGGGATT
# B9: UGAAGGC (DNA:RNA)
# RNA: B1 RNA with A26G, U27A, C29G, U30G, A31C
# DNA 1: CAATCTGAATTCCGGTCTCCC
# DNA 2: TGGTGGCTACGACGGGATT
# B10: AUUUCAU (DNA:RNA)
# RNA: B1 RNA with U25A, A26U, A28U, U30A, A31U
# DNA 1: CAATCTGAATTCCGGTCTCCC
# DNA 2: TGGTGGCTACGACGGGATT
# B11: CACACCG (DNA:RNA)
# RNA: B1 RNA with U25C, U27C, U30C, A31G
# DNA 1: CAATCTGAATTCCGGTCTCCC
# DNA 2: TGGTGGCTACGACGGGATT
# B12: UGGGUAU (DNA:RNA)
# RNA: B1 RNA with A26G, U27G, A28G, C29U, U30A, A31U
# DNA 1: CAATCTGAATTCCGGTCTCCC
# DNA 2: TGGTGGCTACGACGGGATT
# B13: GUUCCGU (DNA:RNA)
# RNA: B1 RNA with U25G, A26U, A28C, U30G, A31U
# DNA 1: CAATCTGAATTCCGGTCTCCC
# DNA 2: TGGTGGCTACGACGGGATT
# B14: AUAUCCC (DNA:RNA)
# RNA: B1 RNA with U25A, A26U, U27A, A28U, U30C, A31C
# DNA 1: CAATCTGAATTCCGGTCTCCC
# DNA 2: TGGTGGCTACGACGGGATT
# B15: UGAUACC (DNA:RNA)
# RNA: B1 RNA with A26G, U27A, A28U, C29A, U30C, A31C
# DNA 1: CAATCTGAATTCCGGTCTCCC
# DNA 2: TGGTGGCTACGACGGGATT
# B16: CCUAGCC (DNA:RNA)
# RNA: B1 RNA with U25C, A26C, C29G, U30C, A31C
# DNA 1: CAATCTGAATTCCGGTCTCCC
# DNA 2: TGGTGGCTACGACGGGATT
# B17: GGAAGUC (DNA:RNA)
# RNA: B1 RNA with U25G, A26G, U27A, C29G, A31C
# DNA 1: CAATCTGAATTCCGGTCTCCC
# DNA 2: TGGTGGCTACGACGGGATT
# B18: CGGUACG (DNA:RNA)
# RNA: GGGAGACCGGAAUUCAGAUUGUCCCGGUACGUUAAAUCCCGUCGUAGCCACCA
# DNA 1: CAATCTGAATTCCGGTCTCCC
# DNA 2: TGGTGGCTACGACGGGATT
# B19: UGGUACC (DNA:RNA)
# RNA: B18 RNA with C25U, G31C
# DNA 1: CAATCTGAATTCCGGTCTCCC
# DNA 2: TGGTGGCTACGACGGGATT
# B20: UUGUCCG (DNA:RNA)
# RNA: B18 RNA with C25U, G26U, A29C
# DNA 1: CAATCTGAATTCCGGTCTCCC
# DNA 2: TGGTGGCTACGACGGGATT
# B21: GUCCUUG (DNA:RNA)
# RNA: B18 RNA with C25G, G26U, G27C, U28C, A29U, C30U
# DNA 1: CAATCTGAATTCCGGTCTCCC
# DNA 2: TGGTGGCTACGACGGGATT
# B22: UGGUACG (DNA:RNA)
# RNA: B18 RNA with C25U
# DNA 1: CAATCTGAATTCCGGTCTCCC
# DNA 2: TGGTGGCTACGACGGGATT
# B23: UUGUUCG (DNA:RNA)
# RNA: B18 RNA with C25U, G26U, A29U
# DNA 1: CAATCTGAATTCCGGTCTCCC
# DNA 2: TGGTGGCTACGACGGGATT
# B24: GUAACCG (DNA:RNA)
# RNA: B18 RNA with C25G, G26U, G27A, U28A, A29C
# DNA 1: CAATCTGAATTCCGGTCTCCC
# DNA 2: TGGTGGCTACGACGGGATT
# B25: UGAUCUC (DNA:RNA)
# RNA: B1 RNA with A26G, U27A, A28U, A31C
# DNA 1: CAATCTGAATTCCGGTCTCCC
# DNA 2: TGGTGGCTACGACGGGATT
# B26: UGCUGAG (DNA:RNA)
# RNA: B18 RNA with C25U, G27C, A29G, C30A
# DNA 1: CAATCTGAATTCCGGTCTCCC
# DNA 2: TGGTGGCTACGACGGGATT
# B27: CCCCGAA (DNA:RNA)
# RNA: B18 RNA with G26C, G27C, U28C, A29G, C30A, G31A
# DNA 1: CAATCTGAATTCCGGTCTCCC
# DNA 2: TGGTGGCTACGACGGGATT
# B28: GUAAUGU (DNA:RNA)
# RNA: B1 RNA with U25G, A26U, U27A, C29U, U30G, A31U
# DNA 1: CAATCTGAATTCCGGTCTCCC
# DNA 2: TGGTGGCTACGACGGGATT
# B29: CGAAUUG (DNA:RNA)
# RNA: B18 RNA with G27A, U28A, A29U, C30U
# DNA 1: CAATCTGAATTCCGGTCTCCC
# DNA 2: TGGTGGCTACGACGGGATT
# B30: CGAUUGU (DNA:RNA)
# RNA: B18 RNA with G27A, A29U, C30G, G31U
# DNA 1: CAATCTGAATTCCGGTCTCCC
# DNA 2: TGGTGGCTACGACGGGATT
# B31: GAUGUUU (DNA:RNA)
# RNA: B1 RNA with U25G, A28G, C29U, A31U
# DNA 1: CAATCTGAATTCCGGTCTCCC
# DNA 2: TGGTGGCTACGACGGGATT
# B32: CGAAUGU (DNA:RNA)
# RNA: B18 RNA with G27A, U28A, A29U, C30G, G31U
# DNA 1: CAATCTGAATTCCGGTCTCCC
# DNA 2: TGGTGGCTACGACGGGATT
# B33: GAAUGUU (DNA:RNA)
# RNA: B1 RNA with U25G, U27A, A28U, C29G, A31U
# DNA 1: CAATCTGAATTCCGGTCTCCC
# DNA 2: TGGTGGCTACGACGGGATT
# B34: CGAAAUG (DNA:RNA)
# RNA: B18 RNA with G27A, U28A, C30U
# DNA 1: CAATCTGAATTCCGGTCTCCC
# DNA 2: TGGTGGCTACGACGGGATT
# B35: GAAAUGU (DNA:RNA)
# RNA: B1 RNA with U25G, U27A, C29U, U30G, A31U
# DNA 1: CAATCTGAATTCCGGTCTCCC
# DNA 2: TGGTGGCTACGACGGGATT
# B36: GGAAUGU (DNA:RNA)
# RNA: B18 RNA with C25G, G27A, U28A, A29U, C30G, G31U
# DNA 1: CAATCTGAATTCCGGTCTCCC
# DNA 2: TGGTGGCTACGACGGGATT
# B37: CCGAAUG (DNA:RNA)
# RNA: B18 RNA with G26C, U28A, C30U
# DNA 1: CAATCTGAATTCCGGTCTCCC
# DNA 2: TGGTGGCTACGACGGGATT
# B38: CGUCGUU (DNA:RNA)
# RNA: B18 RNA with G27U, U28C, A29G, C30U, G31U
# DNA 1: CAATCTGAATTCCGGTCTCCC
# DNA 2: TGGTGGCTACGACGGGATT
# Target: T1, RBFOX1 RRM RbFoxmut (Fox-RRM*)
# Assay: EMSA; HiTS-Eq, 1 nM pool, 10 min; buffer printed only for the single-RNA assays: 10 mM Tris pH 7.5, 150 mM NaCl, 3.4 mM EDTA, 0.001% NP-40, 30 C
# Settings: tags: His6 N-terminal (pET28a); label: 5' 32P
# In short: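 A pool of RNA with 7 randomized nucleotides, 5′-radiolabelled and with DNA-annealed flanks, was equilibrated at 1 nM for 10 min in 50 µL with purified RbFox RRM, wild type or mutant, across increasing protein concentrations. Free RNA was separated by 8% native PAGE, excised, reverse-transcribed, barcoded by PCR and sequenced. Relative association constants were obtained from read-count changes of each RNA species versus the control reaction and normalised to the cognate motif.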
row,Binder,binding signal
1,B1,0.0619 KA relative to UGCAUGU
2,B2,0.102 KA relative to UGCAUGU
3,B3,0.0884 KA relative to UGCAUGU
4,B4,0.116 KA relative to UGCAUGU
5,B5,0.0779 KA relative to UGCAUGU
6,B6,0.106 KA relative to UGCAUGU
7,B7,0.0881 KA relative to UGCAUGU
8,B8,0.32 KA relative to UGCAUGU
9,B9,0.0677 KA relative to UGCAUGU
10,B10,0.12 KA relative to UGCAUGU
11,B11,0.12 KA relative to UGCAUGU
12,B12,0.172 KA relative to UGCAUGU
13,B13,0.127 KA relative to UGCAUGU
14,B14,0.0954 KA relative to UGCAUGU
15,B15,0.103 KA relative to UGCAUGU
16,B16,0.149 KA relative to UGCAUGU
17,B17,0.111 KA relative to UGCAUGU
18,B18,0.24 KA relative to UGCAUGU
19,B19,0.133 KA relative to UGCAUGU

row,Binder,binding signal
1,B20,0.188 KA relative to UGCAUGU
2,B21,0.116 KA relative to UGCAUGU
3,B22,0.367 KA relative to UGCAUGU
4,B23,0.463 KA relative to UGCAUGU
5,B24,0.114 KA relative to UGCAUGU
6,B25,0.0775 KA relative to UGCAUGU
7,B26,0.102 KA relative to UGCAUGU
8,B27,0.136 KA relative to UGCAUGU
9,B28,0.154 KA relative to UGCAUGU
10,B29,0.141 KA relative to UGCAUGU
11,B30,0.206 KA relative to UGCAUGU
12,B31,0.125 KA relative to UGCAUGU
13,B32,1.07 KA relative to UGCAUGU
14,B33,0.884 KA relative to UGCAUGU
15,B34,0.101 KA relative to UGCAUGU
16,B35,0.0843 KA relative to UGCAUGU
17,B36,0.959 KA relative to UGCAUGU
18,B37,1.39 KA relative to UGCAUGU
19,B38,0.108 KA relative to UGCAUGU
